# GPR151 ag: activates the human receptor GPR151; Q8TDV0; PathHunter beta-arrestin GPR151 cells, luminescence; activation, % at 11.2 µM; hit rate 1% among 650,000; AID 1508602; in the data active means activation above about 4.9%
# TEAD-YAP block: TEAD-YAP interaction inhibition | hit rate 1.4% among 640,000 | AID 1259422 | inhibition, % at 9.12 µM | HEK-TIYL cells, TEAD-Gal4/YAP UAS-luciferase luminescence; in the data active means inhibition above about 32%
# MITF primary: inhibitors of human MITF | O75030 | AlphaScreen MITF homodimerization, bead proximity signal | inhibition, % at 2.6 µM | hit rate 0.91% among 650,000 | AID 1259374; in the data active means inhibition above about 50%
# FBW7 act: activators of human E3 ligase FBW7; hit rate 0.13% among 650,000; AID 1259310; AlphaScreen FBW7–phospho-cyclin E peptide binding, activator screen; normalized activity (activation), % at 26.1 µM; in the data active means normalized activity above about 1.9%;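 further: purified mutant Fbw7 with reduced substrate affinity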
# GPR151 confirm: confirmation of human GPR151 activators; shares compounds with GPR151 ag; GPR151 PathHunter beta-arrestin cells, luminescence, 90 min; % of EA-reagent control over plate median; activation, % at 11.2 µM; 6,700 tested, under 10 active;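 active means mean percent activation across replicates above the confirmation screen cutoff of 4.91%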
# GPR119 ag: activates human GPR119 in a GPR151 counter-screen; activation, % at 11.2 µM; shares compounds with GPR151 ag; GPR119 PathHunter beta-arrestin cells, luminescence, 90 min; 0 = compound-well median, 100 = enzyme-acceptor control; hit rate 0.3% among 6,700;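 active means mean percent activation in the counterscreen above 29.09%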;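 further: counterscreen on off-target GPR119 to flag nonselective hits from the GPR151 activator screen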
# Target sequence (Q8TDV5 whole entry, looked up): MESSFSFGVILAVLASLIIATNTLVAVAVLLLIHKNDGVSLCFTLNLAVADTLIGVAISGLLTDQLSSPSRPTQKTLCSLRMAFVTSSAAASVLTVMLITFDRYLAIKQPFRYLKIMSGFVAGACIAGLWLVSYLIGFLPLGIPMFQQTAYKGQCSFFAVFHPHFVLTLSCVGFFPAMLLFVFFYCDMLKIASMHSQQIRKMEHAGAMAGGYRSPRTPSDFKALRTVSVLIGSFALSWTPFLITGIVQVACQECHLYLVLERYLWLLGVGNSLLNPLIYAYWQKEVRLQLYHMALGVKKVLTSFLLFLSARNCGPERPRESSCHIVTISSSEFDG
# Hits are given with their value; n = inactive; x = no result given. Compounds with a hit are over-represented: about 3.4% of the library has one in this group of screens.
SMILES,GPR151 ag,TEAD-YAP block,MITF primary,FBW7 act,GPR151 confirm,GPR119 ag
O=C(Nc1ccc(Cl)cn1)c1ccc(Cl)cc1Cl,7.0,n,n,n,n,n
COC(=O)C1=CN(CC2CCCO2)C=C(C(=O)OC)C1c1cccc(O)c1 (stereo not given),n,n,n,n,x,x
CCNc1nc(OC)nc(Oc2ccc(=O)n(-c3ccccc3)n2)n1,n,n,n,n,x,x
O=C(O)CCN1C(=O)/C(=C\c2ccco2)SC1=S,11,n,n,n,n,n
C=CCn1c(SCC(=O)Nc2nnc(-c3ccccc3)s2)nnc1-c1cccs1,n,n,n,n,x,x
O=C(Nc1ccc(Cl)cc1)c1cc2n(n1)C(C(F)(F)F)CC(c1ccc3c(c1)OCO3)N2 (stereo not given),n,n,n,n,x,x
Cc1[nH]c2ccccc2c1SCCNC(=O)c1ccc(N2C(=O)CCC2=O)cc1,6.2,n,n,n,n,n
O=C1/C(=C\N2CCCC2)c2ccccc2C(=O)N1c1ccccc1,5.0,n,n,n,n,n
Cc1cc(O)c(C(=O)/C=C/c2ccccc2Br)c(=O)o1,n,n,n,n,x,x
CC(C)C[C@H]1C(=O)N2CCN(C(=O)c3cccc(F)c3F)C[C@@H]2C(=O)N1C,6.6,n,n,n,n,n
CC(C)(C)NCCCOc1cccc(Cl)c1,n,n,n,n,x,x
COc1ccccc1CNC(=O)CN(c1cc(Cl)ccc1OC)S(C)(=O)=O,n,n,n,n,x,x
CCOC(=O)c1c(C)[nH]c(C)c1C(=O)CSc1n[nH]c(N)n1,n,n,n,n,x,x
COc1ccc(C(=O)NNC(=O)COc2ccc(-c3ccccc3)cc2)cc1OC,n,n,n,n,x,x
COC(=O)c1cccc(C(=O)N2CCC[C@@H]3CN(C(=O)C(C)C)CC[C@H]32)c1,7.1,n,n,n,n,n
O=S(=O)(c1cccc2cnccc12)N1CCCN(S(=O)(=O)c2cccc3cnccc23)CC1,n,n,n,n,x,x
CN(C)N1C(N)=C(C#N)C(c2cccc(Cl)c2Cl)C2=C1CCCC2=O (stereo not given),5.1,n,n,n,n,n
COc1ccc2cccc(NC(=O)c3ccco3)c2n1,6.4,n,n,n,n,n
O=C1c2ccc([N+](=O)[O-])cc2C(=O)N1c1ccc(Cl)c(Cl)c1,6.9,n,n,n,n,n
O=c1nc2s/c(=C\c3ccc(-c4ccc(F)cc4F)o3)c(=O)n2c2sc3c(c12)CCCC3,5.0,n,n,n,n,n
COc1ccc(C(=O)NCCC(c2ccccc2)c2ccccc2)cc1OC,19.1,n,n,n,n,n
O=C(N/N=C/c1ccccc1O)c1ccc(Cl)cc1Cl,5.1,n,n,n,n,n
COc1ccccc1NC(=O)C1C2C=CC(C3CC23)C1C(=O)O (stereo not given),12.4,n,n,n,n,n
O=C(NCc1cccnc1)/C(=N\O)c1ccccn1,n,n,n,n,x,x
O=C(CSc1nc2ccc(NC(=O)c3ccccc3)cc2s1)NCc1ccccc1,n,n,n,n,x,x
SMILES,GPR151 ag,TEAD-YAP block,MITF primary,FBW7 act,GPR151 confirm,GPR119 ag
CCOc1cc(/C=C2/C(=N)N3OC(C)=CC3=NC2=O)ccc1OCc1ccc2c(c1)OCO2,n,n,n,n,x,x
O=C(Cn1ncc2c1-c1ccccc1OC2)NC1CCN(Cc2ccccc2)CC1,n,n,n,n,x,x
CN1CCN(c2cc(-c3ccc(F)cc3)nc(-c3ccncc3)n2)CC1,n,n,n,n,x,x
O=C1CC2c3ccccc3C1C1C(=O)N(c3ccccc3)C(=O)C21 (stereo not given),8.7,n,n,n,n,n
O=C(Nc1cccc(Cl)c1)c1ccc2c(=O)n(Cc3ccccc3)c(SCc3cccc([N+](=O)[O-])c3)nc2c1,n,n,n,n,x,x
O=C1N(Cc2cccnc2)C[C@@H]2C[C@@H](c3cccn3-c3ncccn3)N3CCC[C@@]123,20,n,n,n,n,n
Cc1[nH]nc2c1C(c1cc(Br)ccc1F)C(C#N)=C(N)O2 (stereo not given),n,n,n,n,x,x
Oc1ccc(CN2CCN(c3ccc(F)cc3)CC2)c2cccnc12,n,n,n,n,x,x
COc1ccc(-c2noc(N3CCCC(C(=O)NC4CCCc5ccccc54)C3)n2)cc1 (stereo not given),5.6,n,n,n,n,n
COc1ccc(NC(=O)c2nn3c(C(F)(F)F)cc(-c4cccs4)nc3c2Br)cc1OC,n,n,n,n,x,x
C/C(=N/NS(=O)(=O)c1ccc(C)cc1)c1c(O)c2ccccc2oc1=O,5.4,n,n,n,n,n
O=C(Nc1ccccc1)NC1(C(F)(F)F)Oc2ccc(Cl)cc2O1 (stereo not given),5.2,n,n,n,n,n
OC1CCN(c2cc(-c3ccccn3)nc(-c3ccccc3)n2)CC1,n,n,n,n,x,x
Cc1nnc(NC(=O)C(C)N2CCN(C)CC2)s1 (stereo not given),n,n,n,n,x,x
CCCNC(=O)c1cc(N2CCC(N3CCOCC3)CC2)nc2ccccc12,n,n,n,n,x,x
CCN1CCN(C(=O)CCSc2ccc(C)cc2)CC1,n,n,n,n,x,x
COc1cccc(N2CC(C(=O)Oc3ccc4ccccc4c3)CC2=O)c1 (stereo not given),7.3,n,n,n,n,n
C=CCN1C(=O)/C(=C\c2cc(Cl)c(O)c(OCC)c2)C(=O)NC1=S,7.4,n,n,n,n,n
Cc1ccc2nc(NC(=O)CSc3nc4ccccc4[nH]3)sc2c1,n,n,n,n,x,x
Cc1ccccc1NC(=S)N(Cc1cccc(Br)c1)CC1CCC(C(=O)O)CC1 (stereo not given),7.6,n,n,n,n,n
C=C(C)CN(CC)Cc1cc(Cl)ccc1O,n,n,n,n,x,x
O=C(COc1ccccc1C(=O)Nc1ccccc1)Nc1ccc2c(c1)OCO2,7.9,n,n,n,n,n
CCN1/C(=C/c2cc[n+](C)cc2)C=Cc2cc(OC)ccc21,n,n,n,n,x,x
CC(C)(C)c1ccc(C(=O)Nc2ccc(C(=O)Nc3cccc4ccccc34)cc2)cc1,n,n,n,n,x,x
CCN(CC(=O)N1CCC(Cc2ccccc2)CC1)S(=O)(=O)c1ccc(Cl)cc1,n,n,n,n,x,x
SMILES,GPR151 ag,TEAD-YAP block,MITF primary,FBW7 act,GPR151 confirm,GPR119 ag
CCCCc1ccc(C2=N/C(=C\c3ccc(C)cc3)C(=O)O2)cc1,n,n,n,n,x,x
CCC1CN(CC(O)CO)Cc2ccc(Cl)cc2O1 (stereo not given),n,n,n,n,x,x
COc1ccc(C(C)NC(=O)c2ccc(Br)cc2)cc1 (stereo not given),n,n,n,n,x,x
O=C(O)COc1ccc(/C=N/NC(=O)Cn2nnc(-c3ccccc3Cl)n2)cc1,7.8,n,n,n,n,n
Cc1ccc(Nc2nc3nonc3n3cnnc23)cc1Cl,n,n,n,n,x,x
NC(=O)C1CCN(CC(=O)Nc2c3c(nc4ccccc24)CCC3)CC1,n,n,n,n,x,x
Cc1cc(NC(=O)c2ccc(Br)cc2)c(C)cc1O,n,n,n,n,x,x
CC(=O)NCCNC(=O)c1ccc(Br)s1,6.0,n,n,n,n,n

# Bioassay records (PubChem)
